Inconclusive results are not listed. Unmarked numbers belong to inactive results. The call rests on the fitted dose curve; in most records, active means well fitted cell-killing curve with a large enough effect; inconclusive means small, poorly fitted or top-dose-only effect, or effect the other way; inactive means flat fitted curve, though single readings scatter.
Each compound was assayed on Tov-21-G (assay: Primary qHTS to identify gynecologic anti-cancer compounds using libraries of approved drugs and bioactive compounds (AID 1345084; further: nearly all actives have a fitted effect of over 55% in size)). Conditions: Gynecologic cancer cell panel viability, ATPlite luminescence, 48 h; series mostly up to 57.5 µM; activity change, negative = cytotoxicity: at the top concentration.
Method in brief: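 Measured: luminescence after ATPlite addition (15 min, RT). Exposure: 48 h, 37 C, 5% CO2.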
On the % scale 0 is the no-effect control and ±100 the full control effect.

Compound | activity change, negative = cytotoxicity
CCCCc1ccc(NS(=O)(=O)c2ccc(F)cc2)cc1 | 10.2%
CC[C@@H]1C[C@]1(NC(=O)[C@@H]1C[C@@H]2CN1C(=O)[C@H](C(C)(C)C)NC(=O)OCC(C)(C)CCCCc1cccc3c1CN(C3)C(=O)O2)C(=O)NS(=O)(=O)C1CC1 | -4.49%
COc1ccccc1OCCN1CC(COc2cccc3[nH]c4ccccc4c23)OCC1=O (centres undefined) | 0%
CN(C)N(C)C(=O)[C@@]1(Cc2ccccc2)CCCN(C(=O)[C@@H](Cc2c[nH]c3ccccc23)NC(=O)C(C)(C)N)C1 | 0.419%
C[C@@H](NC(=O)c1ccc(C#Cc2cccc(F)c2)cn1)C(C)(C)O | 3.88%
COc1cc2c(cc1O)C1(Cc3ccc4c(c3C1O)OCO4)[N+](C)([O-])CC2 (centres undefined) | 12.6% [at 38.5 µM]
C/C=C(\C)C(=O)O[C@H]1C[C@](C)(O)[C@H]2CC=C(C)[C@H]2[C@@H]2OC(=O)[C@H](C)[C@H]21 | -1.05% [at 38.5 µM]
CCNC1(C(N)=O)CCN(c2ncnc3c2nc(-c2ccccc2Cl)n3-c2ccc(Cl)cc2)CC1 | 2.89%
COc1ccccc1N1CCN(CC[C@@](C)(C(=O)C2CCCCC2)c2ccccc2)CC1 | -6.73%
CC(C)(C)c1ccc(C(=O)Nc2cn3cc(-n4ccnc4)ccc3n2)cc1 | -10.5%
COc1cc(CN(CCN)C(=O)c2cccs2)ccc1OCc1ccccc1 | -7.4%
CCN(CCNC(=O)Nc1ccccc1Br)c1cccc(C)c1 | 0.0719%
CCCCOc1ccc(S(=O)(=O)n2c(C)nc3ccccc32)cc1 | -2.62% [at 25.3 µM]
CCN(c1cc(-c2ccc(CN3CCOCC3)cc2)cc(C(=O)NCc2c(C)cc(C)[nH]c2=O)c1C)C1CCOCC1 | -10.2%
C=C1CC[C@@H](O)[C@]2(C)CC[C@H]3C(=C)C(=O)O[C@@H]3[C@@H]12 | -26.2%
CN[C@@H]1[C@H](O[C@H]2[C@H](O[C@@H]3[C@@H](O)[C@H](O)[C@@H](N=C(N)N)[C@H](O)[C@H]3N=C(N)N)O[C@@H](C)[C@]2(O)CO)O[C@@H](CO)[C@H](O)[C@H]1O | 7.94%
Cc1cc(C)c(S(=O)(=O)n2cc(C)cc2C)c(C)c1 | -0.712%
Cc1cn2c(n1)Cc1ccc(Cl)cc1C(c1ccc(N)cc1)=N2 | 11.6%
COc1c(C(C)C)c(O)c(O)c2c1C(OC)[C@H]1OC(=O)[C@@]23CCCC(C)(C)[C@H]13 (some centres undefined) | 4.54% [at 38.5 µM]
CC(=O)OC[C@]12[C@H](OC(C)=O)[C@H](OC(=O)c3ccccc3)[C@@H]3[C@@H](OC(C)=O)[C@]1(OC3(C)C)[C@H](C)C[C@H](OC(C)=O)[C@@H]2OC(=O)c1ccccc1 | 6.74% [at 25.3 µM]

Compound | activity change, negative = cytotoxicity
C=C1CCN([C@H](C)[C@](O)(Cn2cncn2)c2ccc(F)cc2F)CC1 | 4.27%
COc1cccc(CN(C(=O)CC(C)(C)C)[C@H]2C[C@H](C(=O)N3CCNCC3)N(Cc3ccc4c(c3)OCO4)C2)c1 | -7.71%
CC(=O)OC1C(O)CC2(C)C(CCC3(C)C2CC=C2C4C5(CCC(CO[C@@H]6O[C@H](CO)[C@@H](O)[C@H](O)[C@H]6O)(OC5=O)C4(C)O)C(O)CC23C)C1(C)C (some centres undefined) | -7.52% [at 25.3 µM]
COc1ccc(-c2cnc3c(-c4cccc5ncccc45)cnn3c2)cc1 | -2.29%
O=S(=O)(c1ccccc1)N(CC(F)(F)F)c1ccc(C(O)(C(F)(F)F)C(F)(F)F)cc1 | 21.4%
CC(C)C(C)C(O)C1CC23CC(=O)C4(O)C(=C2CCC3C1C)C=CC1(O)CC(O)CCC14C (centres undefined) | -0.0818% [at 25.3 µM]
CN(C)c1ccnc2sc3c(=O)n(N4CCCCCC4)cnc3c12 | 9.01%
CN1CCN(c2ccc(-c3cccc(CN4CCOCC4)c3)cc2NC(=O)c2c[nH]c(=O)cc2C(F)(F)F)CC1 | -0.0244% [at 38.5 µM]
C[C@@H]1O[C@@H](O[C@H]2[C@@H](OC(=O)[C@]34CCC(C)(C)CC3C3=CCC5[C@@]6(C)C[C@H](O)[C@H](O[C@@H]7O[C@H](CO)[C@@H](O)[C@H](O)[C@H]7O[C@@H]7OC[C@@H](O)[C@H](O)[C@H]7O)[C@@](C)(C(=O)O)C6CC[C@@]5(C)[C@]3(C)CC4)OC[C@H](O)[C@@H]2O)[C@H](O)[C@H](O)[C@H]1O[C@@H]1OC[C@@H](O)[C@H](O)[C@H]1O (some centres undefined) | 0.0725% [at 6.55 µM]
CC1(C)CCCC2(C)C1C(OC(=O)/C=C/C=C/C=O)C=C1COC(=O)C12O (centres undefined) | -7.13% [at 25.3 µM]
CC(=O)O[C@]1(C(C)=O)CC[C@H]2[C@@H]3CCC4=CC(=O)CCC4=C3[C@@H](c3ccc(N(C)C)cc3)C[C@@]21C | 10.2%
O=C(NCCO)c1cccc(-c2cc(Nc3ccc(OC(F)(F)F)cc3)ncn2)c1 | 24.1%
CN1CCc2cc3c(cc2C(=O)Cc2cc4c(cc2C1)OCO4)OCO3 | 1.1% [at 38.5 µM]
C=C(C)C(=O)O[C@H]1/C(C=O)=C\CC/C(CO)=C/[C@H]2OC(=O)C(=C)[C@@H]2[C@@H]1OC | -6.58% [at 38.5 µM]
O=C(CSc1nc2ccccc2c(=O)n1-c1ccccc1)Nc1ccc2c(c1)CCC2 | 8.7%
CC1=C2C[C@@]3(C)C(CCC[C@@H]3C)C(O)C2OC1=O (some centres undefined) | -0.923%
C=C1/C(=C/C=C2\CCC[C@]3(C)[C@@H]([C@@H](C)OCCC(O)(CC)CC)CC[C@@H]23)C[C@@H](O)C[C@@H]1O | 0.12%
CC(C)(C)C1CCN(C(=O)n2ncc(C(O)(c3ccccc3)c3ccccc3)n2)CC1 | -18.4%
CC(=O)C1=C(O)C=C2Oc3c(C(C)=O)c(O)c(C)c(O)c3[C@]2(C)C1=O | 9.99%
